Design in all cases: scale not given: direction of the effect not stated beside the values
Assay [1] addresses Protein translocase subunit SecA (Escherichia coli (strain K12)) (UniProt P10408). The experiment in a line: Assay to Identify E. coli SecA ATPase Inhibitors. The assay is classed as functional. Conditions: 30 µM.
The target in assay [2] is T1, Ubiquitin-activating enzyme e1, putative (Leishmania donovani (strain BPK282A1)) (UniProt E9BSI1).
T1 sequence (whole entry): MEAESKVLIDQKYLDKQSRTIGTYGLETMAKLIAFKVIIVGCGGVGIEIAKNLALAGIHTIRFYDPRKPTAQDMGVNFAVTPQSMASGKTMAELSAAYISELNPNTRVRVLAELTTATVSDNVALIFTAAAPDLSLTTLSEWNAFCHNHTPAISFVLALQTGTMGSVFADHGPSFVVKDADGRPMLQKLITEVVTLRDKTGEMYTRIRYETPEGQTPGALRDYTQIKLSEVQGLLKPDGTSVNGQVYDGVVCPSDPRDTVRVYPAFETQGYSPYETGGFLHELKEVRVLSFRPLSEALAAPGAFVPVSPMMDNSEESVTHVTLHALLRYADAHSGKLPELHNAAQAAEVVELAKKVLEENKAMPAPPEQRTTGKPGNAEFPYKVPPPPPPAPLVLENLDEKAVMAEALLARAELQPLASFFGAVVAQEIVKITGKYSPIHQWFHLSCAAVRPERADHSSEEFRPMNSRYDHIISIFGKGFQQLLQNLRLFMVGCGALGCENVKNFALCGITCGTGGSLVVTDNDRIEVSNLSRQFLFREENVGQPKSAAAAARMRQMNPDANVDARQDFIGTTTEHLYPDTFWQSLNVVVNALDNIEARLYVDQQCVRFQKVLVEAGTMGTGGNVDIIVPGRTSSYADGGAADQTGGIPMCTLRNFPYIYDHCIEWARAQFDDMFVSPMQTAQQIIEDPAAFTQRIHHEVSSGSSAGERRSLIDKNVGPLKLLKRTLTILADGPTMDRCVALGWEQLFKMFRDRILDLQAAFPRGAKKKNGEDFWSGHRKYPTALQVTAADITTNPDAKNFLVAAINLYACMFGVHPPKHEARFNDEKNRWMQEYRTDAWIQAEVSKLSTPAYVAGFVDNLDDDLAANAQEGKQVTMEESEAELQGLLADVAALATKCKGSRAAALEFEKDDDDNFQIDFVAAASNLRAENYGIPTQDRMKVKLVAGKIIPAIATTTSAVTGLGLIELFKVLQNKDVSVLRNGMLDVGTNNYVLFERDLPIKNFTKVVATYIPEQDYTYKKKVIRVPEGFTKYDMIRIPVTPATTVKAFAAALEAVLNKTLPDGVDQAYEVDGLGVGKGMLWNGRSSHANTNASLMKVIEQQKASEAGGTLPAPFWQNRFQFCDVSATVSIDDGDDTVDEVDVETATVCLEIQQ
The experiment in a line: Leishmania donovani Ubiquitin Activating Enzyme (LdE1). The assay is classed as functional. Conditions: 30 µM.

Assay [3] addresses AMP-activated protein kinase, AMPK (Homo sapiens) (UniProt P54646+O43741+P54619+Q9UGJ0+Q9Y478+Q13131+Q9UGI9). Put plainly: AMP-dependent Kinase enzyme assay. An in vitro enzyme assay that detects ADP turnover that is directly proportional to AMPK activity. This uses naive AMPK that is activated during the assay with MK-8722. Conditions: 30 µM. The assay is classed as functional.

Assay [4] has as its target Sialic acid-binding Ig-like lectin 9 (Homo sapiens) (UniProt Q9Y336). Put plainly: Hs-Siglec9 ALPHAscreen SOP 20170721. Conditions: 10 µM.
In another assay the test system is Trypanosoma cruzi. The experiment in a line: Trypanosoma cruzi phosphomannomutase and mannose-1-phosphate guanylyltransferase assay. The assay is classed as functional. The following applies: 10 µM.
Assay [5] deals with T2, Arginase-2, mitochondrial (Homo sapiens) (UniProt P78540).
T2 sequence (whole entry): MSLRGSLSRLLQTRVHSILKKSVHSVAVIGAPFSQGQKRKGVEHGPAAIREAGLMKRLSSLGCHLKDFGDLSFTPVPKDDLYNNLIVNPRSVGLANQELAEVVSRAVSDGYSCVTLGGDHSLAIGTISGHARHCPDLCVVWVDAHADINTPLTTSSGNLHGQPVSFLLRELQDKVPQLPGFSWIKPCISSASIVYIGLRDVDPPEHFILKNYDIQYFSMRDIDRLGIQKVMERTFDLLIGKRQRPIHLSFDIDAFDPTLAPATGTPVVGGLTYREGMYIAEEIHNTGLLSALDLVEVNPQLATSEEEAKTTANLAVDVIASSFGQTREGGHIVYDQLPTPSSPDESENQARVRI
Put plainly: in vitro enzyme assay to detect the production of urea directly proportional to the activity of Arginase II. Also: in the data most compounds retested in dose-response had high values. The assay is classed as functional. The following applies: 33.3 µM.

In assay [6] the target is T3, Proteasome subunit beta (Trypanosoma cruzi) (UniProt O96673).
T3 sequence (whole entry): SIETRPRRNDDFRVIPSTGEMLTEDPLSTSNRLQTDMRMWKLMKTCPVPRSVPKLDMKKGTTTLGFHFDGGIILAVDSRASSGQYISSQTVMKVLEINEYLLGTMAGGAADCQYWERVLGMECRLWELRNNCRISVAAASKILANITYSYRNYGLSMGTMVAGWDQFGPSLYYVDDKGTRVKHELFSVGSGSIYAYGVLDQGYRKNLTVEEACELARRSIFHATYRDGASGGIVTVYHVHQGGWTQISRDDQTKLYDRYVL
The experiment in a line: Trypanosoma cruzi proteasome chymotrypsin-like activity (TcProtChymo) assay. Also: in the data most compounds retested in dose-response had high values. The assay is classed as functional. The following applies: 9.37 µM.

The species entered for a further assay is Homo sapiens. The experiment in a line: To identify inhibition of the IFN signalling (Jak-Stat) pathway via expression of an eGFP reporter gene under the control of an IFN-stimulated response element (ISRE) containing MxA promoter. The assay is classed as functional. The following applies: 30 µM.
In assay [7] the target is T4, Tyrosyl-tRNA synthetase, putative (Trypanosoma cruzi (strain CL Brener)) (UniProt Q4DSP6).
T4 sequence (whole entry): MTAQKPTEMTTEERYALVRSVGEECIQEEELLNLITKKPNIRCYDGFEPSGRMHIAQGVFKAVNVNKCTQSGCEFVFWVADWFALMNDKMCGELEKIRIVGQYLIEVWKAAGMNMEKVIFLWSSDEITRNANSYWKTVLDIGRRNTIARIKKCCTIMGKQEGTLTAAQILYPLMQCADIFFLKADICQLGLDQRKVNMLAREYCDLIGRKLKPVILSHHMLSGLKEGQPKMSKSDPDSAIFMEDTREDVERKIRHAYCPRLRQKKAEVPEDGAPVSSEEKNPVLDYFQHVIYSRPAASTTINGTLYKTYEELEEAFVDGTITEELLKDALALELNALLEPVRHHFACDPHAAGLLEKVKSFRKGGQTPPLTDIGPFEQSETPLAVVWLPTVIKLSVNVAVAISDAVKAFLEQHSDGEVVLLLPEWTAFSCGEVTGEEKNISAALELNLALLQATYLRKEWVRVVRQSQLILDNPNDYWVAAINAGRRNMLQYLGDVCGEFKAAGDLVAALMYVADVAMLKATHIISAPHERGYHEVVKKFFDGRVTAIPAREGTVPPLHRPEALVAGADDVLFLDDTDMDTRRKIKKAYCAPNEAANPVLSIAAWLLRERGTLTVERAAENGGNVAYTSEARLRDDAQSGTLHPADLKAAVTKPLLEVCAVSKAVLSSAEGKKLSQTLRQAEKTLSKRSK
The experiment in a line: Trypanosoma cruzi tyrosyl tRNA synthetase (TcYRS) _High Tyrosine SOP. Also: in the data most compounds retested in dose-response had high values. The assay is classed as functional. The following applies: 30 µM.

Assay [8] has as its target T4, Tyrosyl-tRNA synthetase, putative (Trypanosoma cruzi (strain CL Brener)). The experiment in a line: Trypanosoma cruzi tyrosyl tRNA synthetase (TcYRS) SOP. The assay is classed as functional. Conditions: 30 µM.
Assay [9] addresses Chromo domain-containing protein 1 (Saccharomyces cerevisiae (strain ATCC 204508 / S288c) (Baker's yeast)) (UniProt P32657). Put plainly: ScCHD-1 Enzyme Inhibition Assay. Also: in the data most compounds retested in dose-response had high values. The following applies: 30 µM. The assay is classed as functional.

For some of these results: Potency and affinity values are given separately.

Protein translocase subunit SecA (Escherichia coli (strain K12)), sequence (P10408 whole entry): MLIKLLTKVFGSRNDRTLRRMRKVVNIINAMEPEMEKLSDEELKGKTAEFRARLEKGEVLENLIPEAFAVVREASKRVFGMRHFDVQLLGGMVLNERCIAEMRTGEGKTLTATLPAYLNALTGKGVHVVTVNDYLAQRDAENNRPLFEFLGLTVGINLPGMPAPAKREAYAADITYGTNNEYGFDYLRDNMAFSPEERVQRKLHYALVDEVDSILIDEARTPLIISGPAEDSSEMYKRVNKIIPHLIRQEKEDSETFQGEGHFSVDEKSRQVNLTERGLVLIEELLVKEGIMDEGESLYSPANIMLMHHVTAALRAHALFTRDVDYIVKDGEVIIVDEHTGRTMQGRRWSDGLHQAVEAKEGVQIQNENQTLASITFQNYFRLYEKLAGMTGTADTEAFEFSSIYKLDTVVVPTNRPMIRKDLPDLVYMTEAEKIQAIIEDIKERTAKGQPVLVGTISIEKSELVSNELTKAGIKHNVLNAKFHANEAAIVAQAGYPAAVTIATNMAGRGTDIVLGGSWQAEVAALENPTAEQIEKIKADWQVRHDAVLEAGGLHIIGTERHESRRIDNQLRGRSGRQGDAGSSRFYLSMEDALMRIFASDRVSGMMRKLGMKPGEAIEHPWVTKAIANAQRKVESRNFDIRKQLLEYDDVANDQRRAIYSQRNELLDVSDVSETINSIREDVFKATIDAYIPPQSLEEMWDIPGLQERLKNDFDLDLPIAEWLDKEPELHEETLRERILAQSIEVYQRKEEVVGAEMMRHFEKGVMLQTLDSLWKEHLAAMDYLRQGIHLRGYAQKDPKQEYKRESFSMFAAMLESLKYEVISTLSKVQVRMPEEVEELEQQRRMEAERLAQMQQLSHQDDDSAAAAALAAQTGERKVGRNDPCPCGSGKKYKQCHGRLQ
Sialic acid-binding Ig-like lectin 9 (Homo sapiens), sequence (Q9Y336 whole entry): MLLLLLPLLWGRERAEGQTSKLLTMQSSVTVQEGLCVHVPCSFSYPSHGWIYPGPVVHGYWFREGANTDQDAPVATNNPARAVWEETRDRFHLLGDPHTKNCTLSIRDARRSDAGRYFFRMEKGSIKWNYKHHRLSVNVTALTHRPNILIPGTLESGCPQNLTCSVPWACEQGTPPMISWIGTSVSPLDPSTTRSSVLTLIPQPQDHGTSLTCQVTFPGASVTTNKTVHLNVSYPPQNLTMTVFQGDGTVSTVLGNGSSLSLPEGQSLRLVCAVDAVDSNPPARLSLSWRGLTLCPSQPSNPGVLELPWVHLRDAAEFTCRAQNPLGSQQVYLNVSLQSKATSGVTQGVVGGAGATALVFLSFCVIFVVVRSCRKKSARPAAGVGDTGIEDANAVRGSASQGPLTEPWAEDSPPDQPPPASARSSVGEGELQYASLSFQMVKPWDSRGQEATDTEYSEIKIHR
Chromo domain-containing protein 1 (Saccharomyces cerevisiae (strain ATCC 204508 / S288c) (Baker's yeast)), sequence (P32657 whole entry, the tested form may be a part): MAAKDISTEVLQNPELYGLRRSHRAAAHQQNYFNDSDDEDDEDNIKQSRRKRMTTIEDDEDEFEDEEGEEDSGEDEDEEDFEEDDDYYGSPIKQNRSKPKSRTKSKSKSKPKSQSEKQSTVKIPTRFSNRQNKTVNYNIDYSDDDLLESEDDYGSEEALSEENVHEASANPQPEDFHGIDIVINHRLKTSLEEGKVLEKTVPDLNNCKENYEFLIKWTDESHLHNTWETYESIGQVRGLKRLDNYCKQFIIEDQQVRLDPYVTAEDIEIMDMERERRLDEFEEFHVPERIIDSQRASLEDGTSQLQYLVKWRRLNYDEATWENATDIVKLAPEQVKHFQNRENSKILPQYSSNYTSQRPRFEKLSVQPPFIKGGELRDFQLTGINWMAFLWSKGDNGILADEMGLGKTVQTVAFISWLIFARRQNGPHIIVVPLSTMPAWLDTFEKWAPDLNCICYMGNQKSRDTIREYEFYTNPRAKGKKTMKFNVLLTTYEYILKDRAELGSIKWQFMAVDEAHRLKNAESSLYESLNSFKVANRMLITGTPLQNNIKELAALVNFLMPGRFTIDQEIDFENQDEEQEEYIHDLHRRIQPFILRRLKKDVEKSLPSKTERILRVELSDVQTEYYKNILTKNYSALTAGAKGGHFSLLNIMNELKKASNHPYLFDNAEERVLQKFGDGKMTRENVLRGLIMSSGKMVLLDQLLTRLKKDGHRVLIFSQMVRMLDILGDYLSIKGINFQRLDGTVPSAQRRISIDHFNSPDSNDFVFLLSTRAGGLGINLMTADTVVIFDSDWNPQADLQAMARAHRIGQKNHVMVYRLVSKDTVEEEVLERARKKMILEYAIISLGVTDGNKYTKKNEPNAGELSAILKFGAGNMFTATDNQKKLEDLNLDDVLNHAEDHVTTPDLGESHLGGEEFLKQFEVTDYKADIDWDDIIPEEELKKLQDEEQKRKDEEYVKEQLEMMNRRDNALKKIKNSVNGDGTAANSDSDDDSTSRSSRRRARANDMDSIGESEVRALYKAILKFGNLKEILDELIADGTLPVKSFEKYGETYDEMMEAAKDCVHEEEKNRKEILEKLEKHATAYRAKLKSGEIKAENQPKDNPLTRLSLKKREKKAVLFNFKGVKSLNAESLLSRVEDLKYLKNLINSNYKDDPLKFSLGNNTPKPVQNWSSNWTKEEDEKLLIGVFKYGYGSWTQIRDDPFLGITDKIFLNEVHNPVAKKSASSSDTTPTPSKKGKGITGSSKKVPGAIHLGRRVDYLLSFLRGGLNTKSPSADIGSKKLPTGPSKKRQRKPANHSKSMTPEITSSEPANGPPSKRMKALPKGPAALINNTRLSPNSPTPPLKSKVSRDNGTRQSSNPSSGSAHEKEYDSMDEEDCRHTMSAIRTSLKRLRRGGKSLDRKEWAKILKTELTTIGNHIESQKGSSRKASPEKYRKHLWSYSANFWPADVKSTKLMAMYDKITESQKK

Take `Cc1nc(C)n(CC2CCCN2Cc2nc(C3CC3)no2)n1` (stereo unspecified): the Percent Effect in assay [1] was -1.33%; in assay [2], 2.63%; in [3] it was -3.31%; in assay [4], -2.5%; in the assay with Trypanosoma cruzi, 4.32%; in [5], -3.83%. The Percent Effect was 1.34% in [6]; -15.7% in the assay filed under Homo sapiens; 2.45% in [7]; 4.88% in assay [8]; -4.84% in [9].

As to `O=C1CC[C@H]2CN(Cc3ccc(Cl)s3)CC[C@H]2N1CCc1c[nH]cn1`, the Percent Effect was -2.35% in assay [1]; 5.48% in assay [2]; 2.32% in assay [3]; 10.8% in assay [4]; 4.37% in the assay with Trypanosoma cruzi; -1.6% in assay [5]. Besides, the Percent Effect in [6] is 11.9%; in the assay listed under Homo sapiens it was 34.2%; in assay [7] it was 3.12%; in assay [8] it was 8.64%; in [9] it was -0.239%.

Consider `O=C(NCC1CC1)C1CN(C(=O)c2cccs2)CC12CCOCC2` (stereo unspecified), for which the Percent Effect in [1] was -8.31%; in assay [2], 16%; in assay [3], 2.41%; in assay [4] it was 3.43%; in the assay on Trypanosoma cruzi, 0.579%; in assay [5] it was -52.5%. Also, the Percent Effect is 4.62% in [6]; -9.4% in the assay listed under Homo sapiens; 5.21% in assay [7]; -47.5% in assay [8]; -5.08% in assay [9].

Consider `O=C(Nc1ccccc1F)N1CCN(Cc2noc(C3CC3)n2)CC1`, for which the Percent Effect is -1.58% in assay [1]; 11.4% in assay [2]; 5.8% in [3]; 0.391% in assay [4]; -2.36% with Trypanosoma cruzi; 4.09% in assay [5]. In addition, the Percent Effect was 8.4% in [6]; 4.54% in the assay filed under Homo sapiens; 5.21% in [7]; 20.2% in assay [8]; -23.3% in assay [9].

`O=C(C(CNCc1ccncc1)c1ccccc1)N1CCOCC1` (stereo unspecified): the Percent Effect in assay [1] was 0.622%; in [2] it was 5.2%; in assay [3], 0.193%; in assay [4], 1.44%; in the assay on Trypanosoma cruzi, -6.59%; in assay [5], -8.28%. The Percent Effect in assay [6] was 18.3%; in the assay filed under Homo sapiens it was 17.2%; in assay [7], 3.23%; in assay [8], 11.1%; in assay [9], -2.54%.

Turning to `Cc1cc(C(=O)NCc2ccccn2)no1`, the Percent Effect was 0.824% in assay [1]; 2.7% in assay [2]; -14.1% in [3]; -0.919% in [4]; 2.92% with Trypanosoma cruzi; -3.21% in assay [5]. Also, the Percent Effect in assay [6] is 6.49%; in the assay listed under Homo sapiens it was 7.17%; in [7] it was 3.45%; in [8], -63%; in assay [9] it was 0.179%.

On to `COc1ccc(C)cc1CN(C)Cc1nc2c(cnn2C)c(=O)[nH]1`, for which the Percent Effect in assay [1] is -1.35%; in assay [2], 18.4%; in assay [3] it was 1.85%; in [4], 2.21%; with Trypanosoma cruzi, 2.52%; in [5] it was -4.32%. Further, the Percent Effect in assay [6] was 7.02%; in the assay filed under Homo sapiens it was 7.09%; in assay [7], 9.36%; in [8] it was 23.5%; in assay [9], -5.71%.

Regarding `COc1ccc(CCC(=O)N2CCCC2Cn2cc(C)cn2)cc1F` (stereo unspecified), the Percent Effect is -2.77% in [1]; 0% in assay [2]; 9.15% in assay [3]; 2.46% in assay [4]; 1.27% with Trypanosoma cruzi; 4% in assay [5]. For the same compound, the Percent Effect in assay [6] is -2.67%; in the assay listed under Homo sapiens it was -9.57%; in assay [7], 1.91%; in [8], 2.35%; in assay [9], -12.9%.

As for `COC(=O)c1cc(OCC2CCC2)cc(C(=O)N[C@H]2CC[C@H](O)CC2)c1`, the Percent Effect is -8.61% in assay [1]; 0% in assay [2]; -13.1% in [3]; 12.3% in assay [4]; -5.09% with Trypanosoma cruzi; -0.455% in assay [5]. The Percent Effect in [6] came out at 2.66%; in the assay listed under Homo sapiens it was 32.3%; in assay [7] it was 0%; in assay [8], 0%; in assay [9] it was 0.449%.

With `C[C@@H]1CN(C(=O)c2cnc(C3CC3)nc2)CC[C@@]1(O)C1CCOCC1`, the Percent Effect was -3.43% in [1]; 10.8% in assay [2]; -4.34% in assay [3]; 21.6% in assay [4]; 4.44% in the assay with Trypanosoma cruzi; -8.57% in assay [5]. Also, the Percent Effect in assay [6] was 6.55%; in the assay filed under Homo sapiens, -5.6%; in [7] it was 4.76%; in assay [8] it was 9.76%; in assay [9], -5.75%.

Regarding `CC(NC(=O)NCCCn1ccnc1)c1ccc2c(c1)OCCCO2` (stereo unspecified), the Percent Effect in assay [1] is -3.41%; in assay [2] it was 2.7%; in [3], -7.49%; in [4], -2.67%; with Trypanosoma cruzi, -8.08%; in assay [5], 5.36%. Also, the Percent Effect in assay [6] is -0.539%; in the assay filed under Homo sapiens it was 12.7%; in [7], 1.98%; in assay [8], 1.22%; in assay [9], 2.18%.

Values taken from ChEMBL document CHEMBL3988442, “University of Dundee, Small-Polar-MMV Screening Library” (2021).
